The source made the active and inactive calls.

This passage reports composite z-score and z-score results from PubChem BioAssay.

Experiment [1] in a line: small molecules captured by biotinylated probe aFSTL3 – biochemical, small-molecule microarray, fluorescence 635/667, stem cell growth factor project, primary screen (AID 1064).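 Also: measures binding of the biotinylated anti-FSTL3 antibody to printed compounds.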 As to conditions: higher = more signal.
Experiment [2] in a line: binders from COS7 lysate, DM2A8 probe, primary screen, torsin A project, cell lysate, small-molecule microarray, fluorescence 635/667 (AID 1065). The conditions noted are these: higher = more signal, COS7 lysate expressing mutant human TOR1A.
Experiment [3] is described as follows: small molecules captured by biotinylated probe aFGF2 – biochemical, small-molecule microarray, fluorescence 635/667, stem cell growth factor project, primary screen (AID 1067).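 Also: measures binding of biotinylated aFGF2 protein to printed compounds on slides; z-score merges feature fluorescence and signal-to-noise across triplicate slides.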 The conditions noted are these: higher = more signal.
Experiment [4] in a line: small molecules captured by biotinylated probe aFGF10 – biochemical, small-molecule microarray, fluorescence 635/667, stem cell growth factor project, primary screen (AID 1071).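 Also: score merges 667 nm spot intensity and signal to noise from triplicate slides.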 As to conditions: higher = more signal.
The target in experiment [5] is Neurogenic locus notch homolog protein 2 (Homo sapiens) (UniProt Q04721). As to the kind of experiment: small molecules binding Notch2 protein – biochemical, small-molecule microarray, 635 nm fluorescence, stem cell growth factors, primary screen (AID 1073). As to conditions: higher = more signal.
Experiment [6] deals with Pro-neuregulin-1, membrane-bound isoform (Homo sapiens) (UniProt Q02297). As to the kind of experiment: small molecules binding neuregulin-1 protein – biochemical, small-molecule microarray, fluorescence 635/667, psychiatric disease protein project, primary screen (AID 1075).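 Also: score combines 667 nm spot fluorescence with signal to noise.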 The conditions noted are these: NRG1 binding, 635 nm fluorescence, higher = more signal.
Experiment [7] relates to Neuregulin-1 EGF-like domain. In words: small molecules binding NRG1 EGF domain – biochemical, small-molecule microarray, 635 nm fluorescence, primary screen (AID 1081).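 Also: binding of the protein to compounds printed on small-molecule microarray slides.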 The conditions noted are these: higher = more signal.
Experiment [8] can be described thus: FRG1 expression reporter modulators in myotubes – cell-based, C2C12 myotubes, firefly/Renilla luciferase, luminescence, FRG1 inhibition for FSHD, primary screen (AID 1084). As to conditions: FRG1 promoter luciferase, higher = more signal, called active from +8 up or from −8 down.
The nature of experiment [9]: small molecules captured by biotinylated probe aFST – biochemical, small-molecule microarray, fluorescence 635/667, stem cell growth factor project, primary screen (AID 1086).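 Also: score merges 667 nm fluorescence with signal-to-noise of each printed compound spot.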 The conditions noted are these: higher = more signal.
A short description of experiment [10]: binders of probe aHhip on microarray, primary screen, stem cell growth factor project, biochemical, small-molecule microarray, fluorescence 635/667 (AID 1087).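 Also: score merges spot fluorescence at 667nm with spot signal to noise ratio.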 The conditions noted are these: higher = more signal.
The subject of experiment [11] is PRMT1 (protein arginine N-methyltransferase 1). As to the kind of experiment: small molecules binding arginine methyltransferase PRMT1 – biochemical, small-molecule microarray, 635 nm fluorescence, primary screen (AID 1088).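 Also: binding of Prmt1 protein to compounds spotted on small-molecule microarray slides.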 As to conditions: higher = more signal.
Experiment [12] can be described thus: growth effects on S. cerevisiae YJM789 – YJM789 clinical isolate, OD600, 24 h, basal, primary screen (AID 1089).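 Also: growth of clinical yeast isolate S. cerevisiae YJM 789 seeded 1000 cells per well; test concentration not given here.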 As to conditions: higher = more signal, called active from +8 up or from −8 down.
Experiment [13] is described as follows: S. pombe growth modifiers, basal conditions – strain 972, OD600, 24 h, no modulator, primary screen (AID 1090).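 Also: basal condition with compound alone and no growth modifier present; test concentration not given here.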 As to conditions: S. pombe 972 growth, higher = more signal, called active from +8 up or from −8 down.
A short description of experiment [14]: budding yeast growth modifiers under rapamycin – strain BY4716, OD600, 96 h, primary screen (AID 1091). Also: test concentration not given here. The conditions noted are these: S. cerevisiae BY4716 + rapamycin, higher = more signal, called active from +8 up or from −8 down.
Experiment [15] has as its target Torsin-1A-interacting protein 2 (Homo sapiens) (UniProt Q8NFQ8). As to the kind of experiment: small molecules binding lysate-expressed LULL1 – cell lysate, human LULL1 lysate, 635/667 nm fluorescence, primary screen (AID 1092).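 Also: probe is lysate of COS7 cells overexpressing human LULL1; score merges per-feature 667 nm fluorescence with signal-to-noise.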 As to conditions: small-molecule microarray, hLULL1 lysate binding, 635 nm fluorescence; higher = more signal.
Experiment [16] can be described thus: optical density change of DRC41 E. coli – strain DRC41, OD650, 24 h, E. coli filamentation project, primary screen (AID 1093).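 Also: MC1000 strain lacking acrAB efflux and sulA so SOS filamentation is blocked; test concentration not given here.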 The conditions noted are these: E. coli DRC41 growth, higher = more signal, called active from +8 up or from −8 down.
The nature of experiment [17]: probe aLefty2 binding to arrayed compounds – biochemical, biotinylated probe, 635/667 nm fluorescence, primary screen (AID 1094).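 Also: score merges spot fluorescence near 667 nm with spot signal-to-noise ratio.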 As to conditions: small-molecule microarray, higher = more signal.
The subject of experiment [18] is Noggin (protein binding on small-molecule microarray). As to the kind of experiment: small molecules binding Noggin protein – biochemical, 635/667 nm fluorescence, primary screen (AID 1095).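 Also: score merges 667 nm feature fluorescence with signal to noise over triplicate slides.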 As to conditions: 635 nm fluorescence, higher = more signal.
Experiment [19] has as its target Neurogenic locus notch homolog protein 3 (Homo sapiens) (UniProt Q9UM47). In words: small molecules binding NOTCH3 protein – biochemical, 635/667 nm fluorescence, primary screen (AID 1096). As to conditions: small-molecule microarray, 635 nm fluorescence, higher = more signal.
The nature of experiment [20]: probe aEGFR binding to arrayed compounds – biochemical, biotinylated probe, 635/667 nm fluorescence, primary screen (AID 1097).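 Also: probe is a biotinylated anti-EGFR antibody binding compounds printed on slides; score combines fluorescence near 667 nm and signal to noise of each spot.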 As to conditions: small-molecule microarray, higher = more signal.

Chain of Torsin-1A-interacting protein 2 (Homo sapiens) (Q8NFQ8 whole entry, looked up): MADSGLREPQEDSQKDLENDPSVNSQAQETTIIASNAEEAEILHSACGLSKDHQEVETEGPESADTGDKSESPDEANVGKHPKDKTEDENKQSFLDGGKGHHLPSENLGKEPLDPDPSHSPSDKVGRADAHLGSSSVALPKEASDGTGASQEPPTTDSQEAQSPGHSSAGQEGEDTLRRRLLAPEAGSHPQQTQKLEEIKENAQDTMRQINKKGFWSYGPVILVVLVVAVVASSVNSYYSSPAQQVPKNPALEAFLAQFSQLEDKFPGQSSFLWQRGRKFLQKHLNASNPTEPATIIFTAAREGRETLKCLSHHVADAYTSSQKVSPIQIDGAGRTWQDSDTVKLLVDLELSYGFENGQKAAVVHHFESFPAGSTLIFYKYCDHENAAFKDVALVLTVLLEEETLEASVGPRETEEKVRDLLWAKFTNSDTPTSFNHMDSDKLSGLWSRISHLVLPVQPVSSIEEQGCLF
Chain of Neurogenic locus notch homolog protein 2 (Homo sapiens) (Q04721 whole entry, looked up, canonical isoform): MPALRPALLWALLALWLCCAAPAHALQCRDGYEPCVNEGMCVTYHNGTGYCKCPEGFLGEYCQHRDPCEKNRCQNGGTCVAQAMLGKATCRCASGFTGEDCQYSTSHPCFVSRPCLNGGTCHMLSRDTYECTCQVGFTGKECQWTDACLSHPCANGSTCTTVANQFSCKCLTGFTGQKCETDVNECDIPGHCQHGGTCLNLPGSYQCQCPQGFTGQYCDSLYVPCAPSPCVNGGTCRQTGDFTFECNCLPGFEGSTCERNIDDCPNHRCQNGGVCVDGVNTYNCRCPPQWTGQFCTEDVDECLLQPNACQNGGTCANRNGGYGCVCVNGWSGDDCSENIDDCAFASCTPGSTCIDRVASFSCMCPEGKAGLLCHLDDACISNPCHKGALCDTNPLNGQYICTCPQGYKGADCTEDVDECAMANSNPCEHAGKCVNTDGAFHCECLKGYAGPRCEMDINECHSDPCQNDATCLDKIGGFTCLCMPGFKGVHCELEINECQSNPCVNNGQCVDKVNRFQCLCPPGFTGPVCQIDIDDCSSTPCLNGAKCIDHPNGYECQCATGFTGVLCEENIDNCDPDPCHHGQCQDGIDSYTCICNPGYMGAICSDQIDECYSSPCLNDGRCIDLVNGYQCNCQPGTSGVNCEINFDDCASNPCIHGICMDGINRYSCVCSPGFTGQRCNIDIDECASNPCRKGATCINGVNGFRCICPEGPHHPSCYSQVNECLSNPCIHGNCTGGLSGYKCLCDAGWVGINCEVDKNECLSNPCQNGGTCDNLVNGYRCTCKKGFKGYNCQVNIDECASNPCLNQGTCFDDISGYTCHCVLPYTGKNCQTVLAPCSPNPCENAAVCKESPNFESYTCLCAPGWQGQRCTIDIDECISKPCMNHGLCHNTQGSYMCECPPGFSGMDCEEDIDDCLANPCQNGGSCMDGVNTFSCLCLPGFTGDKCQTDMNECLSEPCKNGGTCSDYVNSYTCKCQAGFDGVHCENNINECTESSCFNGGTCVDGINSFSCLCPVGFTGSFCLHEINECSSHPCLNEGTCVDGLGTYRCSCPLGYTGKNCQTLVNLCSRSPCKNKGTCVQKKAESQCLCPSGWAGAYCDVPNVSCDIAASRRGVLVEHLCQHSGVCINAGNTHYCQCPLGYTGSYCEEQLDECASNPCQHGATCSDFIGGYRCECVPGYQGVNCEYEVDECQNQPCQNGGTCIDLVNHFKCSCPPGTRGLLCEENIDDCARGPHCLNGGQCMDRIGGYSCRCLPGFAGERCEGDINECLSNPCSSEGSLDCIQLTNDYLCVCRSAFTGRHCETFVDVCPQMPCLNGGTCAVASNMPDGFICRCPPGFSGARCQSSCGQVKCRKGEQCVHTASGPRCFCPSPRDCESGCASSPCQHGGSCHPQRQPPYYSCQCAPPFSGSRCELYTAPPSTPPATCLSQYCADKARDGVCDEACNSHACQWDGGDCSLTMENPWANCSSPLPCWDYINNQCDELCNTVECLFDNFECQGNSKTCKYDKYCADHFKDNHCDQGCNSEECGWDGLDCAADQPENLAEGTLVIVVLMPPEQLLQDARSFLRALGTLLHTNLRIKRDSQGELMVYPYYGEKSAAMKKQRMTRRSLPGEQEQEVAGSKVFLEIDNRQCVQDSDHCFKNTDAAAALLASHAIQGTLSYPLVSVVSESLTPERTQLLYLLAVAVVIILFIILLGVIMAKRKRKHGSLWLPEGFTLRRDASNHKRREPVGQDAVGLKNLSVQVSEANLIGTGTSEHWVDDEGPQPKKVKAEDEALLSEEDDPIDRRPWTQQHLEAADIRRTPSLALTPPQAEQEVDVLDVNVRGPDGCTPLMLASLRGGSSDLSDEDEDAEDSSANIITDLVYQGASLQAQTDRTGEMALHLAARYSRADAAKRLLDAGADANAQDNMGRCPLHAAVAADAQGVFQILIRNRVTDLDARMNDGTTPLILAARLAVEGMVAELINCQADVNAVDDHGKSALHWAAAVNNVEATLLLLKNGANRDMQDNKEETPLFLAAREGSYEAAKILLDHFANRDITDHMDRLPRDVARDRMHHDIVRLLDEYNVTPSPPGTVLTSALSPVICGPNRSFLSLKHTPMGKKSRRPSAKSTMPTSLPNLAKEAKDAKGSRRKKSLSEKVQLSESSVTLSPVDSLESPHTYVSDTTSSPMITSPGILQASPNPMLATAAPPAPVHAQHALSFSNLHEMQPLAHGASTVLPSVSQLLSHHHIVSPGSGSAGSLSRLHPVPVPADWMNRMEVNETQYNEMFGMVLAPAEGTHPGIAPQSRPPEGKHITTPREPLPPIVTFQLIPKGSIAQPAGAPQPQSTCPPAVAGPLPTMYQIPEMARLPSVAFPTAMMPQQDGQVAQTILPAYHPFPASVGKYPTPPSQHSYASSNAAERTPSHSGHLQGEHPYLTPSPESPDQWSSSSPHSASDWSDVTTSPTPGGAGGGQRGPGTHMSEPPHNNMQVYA
Chain of Pro-neuregulin-1, membrane-bound isoform (Homo sapiens) (Q02297 whole entry, looked up, the tested form may be a part, canonical isoform): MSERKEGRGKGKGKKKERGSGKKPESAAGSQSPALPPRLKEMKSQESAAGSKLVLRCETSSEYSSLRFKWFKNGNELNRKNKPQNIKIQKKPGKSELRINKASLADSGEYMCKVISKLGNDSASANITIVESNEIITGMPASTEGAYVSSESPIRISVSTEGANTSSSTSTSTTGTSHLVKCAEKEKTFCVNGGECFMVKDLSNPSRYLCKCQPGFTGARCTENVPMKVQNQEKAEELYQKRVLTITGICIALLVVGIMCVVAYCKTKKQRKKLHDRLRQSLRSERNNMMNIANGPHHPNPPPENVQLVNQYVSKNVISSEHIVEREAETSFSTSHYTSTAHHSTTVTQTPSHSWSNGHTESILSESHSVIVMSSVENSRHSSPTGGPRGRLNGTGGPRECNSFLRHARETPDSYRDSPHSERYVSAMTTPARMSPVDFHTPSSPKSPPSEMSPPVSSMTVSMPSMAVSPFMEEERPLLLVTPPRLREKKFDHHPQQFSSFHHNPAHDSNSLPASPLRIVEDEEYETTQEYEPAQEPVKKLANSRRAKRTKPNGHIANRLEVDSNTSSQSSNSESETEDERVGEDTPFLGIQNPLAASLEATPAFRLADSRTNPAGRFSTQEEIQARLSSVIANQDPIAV

Turning to `CN(C)CCCNC(=O)[C@@]1(Cc2ccccc2I)c2ccccc2C(=O)N(C2CCCCC2)[C@H]1c1ccc(CO)cc1`, the composite z-score was 1.13 in [1]; 1.02 in experiment [2]; 0.0676 in [3]; 0.293 in experiment [4]; 1.24 in experiment [5]; 0.418 in experiment [6]. For the same compound, the composite z-score in experiment [7] turned out to be 1.26; in experiment [9], 0.68; in experiment [10], 0.214; in experiment [11] it was 1.55; in experiment [15], 2.34; in experiment [17], 0.446. Moreover, the composite z-score stood at 0.27 in experiment [18], 0.953 in [19] and 0.123 in experiment [20]. The z-score in experiment [8] is -3.32 (inactive); in experiment [12], 0.273 (inactive); in experiment [13] it was -19.5 (active); in experiment [14], -2.99 (inactive); in experiment [16] it was 0.0304 (inactive).

Regarding `CC(C)(C)N1CC=CC23O[C@@H]4/C=C\CCCOC(=O)C4[C@H]2C(=O)N(CCCO)[C@@H]3C1=O` (stereo not given in full), the composite z-score was 0.164 in experiment [1]; -0.496 in [2]; -0.203 in [3]; -0.147 in experiment [4]; -0.864 in [5]; 1.07 in experiment [6]. Moreover, the composite z-score in experiment [7] was 1.1; in experiment [9], -0.582; in experiment [10], -0.286; in experiment [11], 0.477; in [15], 1.11; in [17], -0.279. Moreover, the composite z-score is -0.877 in experiment [18], 0.0017 in experiment [19] and -0.129 in experiment [20]. The z-score in experiment [8] is 0.502 (inactive); in [12] it was -1.01 (inactive); in experiment [13], 0.0214 (inactive); in experiment [14], -0.766 (inactive); in [16] it was -0.282 (inactive).

Consider `CCCCN1CC=CC23O[C@@H]4/C=C\CCCOC(=O)C4[C@H]2C(=O)N(C(CO)C(C)C)[C@@H]3C1=O` (stereo not given in full), for which the composite z-score in experiment [1] is -0.1; in experiment [2], 0.0253; in experiment [3] it was -0.101; in [4], 0.728; in experiment [5], -0.185; in experiment [6] it was -0.164. The composite z-score is 1.47 in experiment [7]; -0.228 in experiment [9]; -0.236 in experiment [10]; -0.385 in experiment [11]; 0.601 in [15]; -0.165 in [17]. The values for the composite z-score in experiment [18], in [19] and in [20] were -0.21, -0.754 and 0.371, respectively. The z-score in [8] was 0.723 (inactive); in [12], 0.383 (inactive); in experiment [13], -0.74 (inactive); in experiment [14], 0.0577 (inactive); in experiment [16], -0.714 (inactive).

As for `COC(=O)[C@@]1(Cc2ccccc2)[C@H]2c3cc(C(=O)N(C)C)n(Cc4ccc(S(C)(=O)=O)cc4)c3C[C@H]2CN1C(=O)c1ccccc1`, the composite z-score in experiment [1] came out at 0.442; in experiment [2], 0.198; in experiment [3], 0.431; in [4], 0.443; in experiment [5], 1.48; in experiment [6] it was 2.03. In addition, the composite z-score was 1.22 in experiment [7]; 0.744 in experiment [9]; -0.118 in experiment [10]; -0.541 in experiment [11]; 3.51 in [15]; 0.384 in experiment [17]. The composite z-score in experiment [18] is -0.415; in experiment [19] it was 1.11; in [20] it was 0.211. The z-score was 2.39 (inactive) in [8]; 0.407 (inactive) in [12]; 0.279 (inactive) in [13]; 0.654 (inactive) in [14]; -1.59 (inactive) in [16].

On to `CCN(CC)c1ccc(N2CC=CC34O[C@@H]5C=CCCOC(=O)C5[C@H]3C(=O)N(C(C)CO)[C@@H]4C2=O)cc1` (stereo not given in full), for which the composite z-score in experiment [1] was 0.221; in experiment [2], 0.864; in experiment [3] it was -0.0627; in [4], -0.227; in [5], -0.371; in experiment [6] it was 0.415. Further, the composite z-score in experiment [7] is 1.36; in [9], -0.0426; in [10] it was -0.34; in experiment [11], 1.05; in [15], 2.11; in experiment [17] it was 0.0815. Further, the composite z-score in [18] was 0.524; in experiment [19] it was 0.61; in [20], -0.0702. Further, the z-score in experiment [8] is 0.725 (inactive); in experiment [12], -1.01 (inactive); in experiment [13] it was -1.6 (inactive); in experiment [14] it was -0.399 (inactive); in experiment [16], -0.42 (inactive).
